KB-3-1 cytotox – KB-3-1 parental cell cytotoxicity | KB-3-1 viability, CellTiter-Glo ATP luminescence, 72 h | 1.4% of 400,000 active | Potency, µM (series often up to 46.1 µM), hits mostly cytotoxic; further: on the % scale 0 is the no-effect control and ±100 the full control effect; nearly all actives have a fitted effect of over 60% in size
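Viability of parental KB-3-1 cells, measured by CellTiter-Glo luminescence, followed a 72 h incubation at 37 °C with pinned compounds in phenol-red-free DMEM containing 10% FBS.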
KB-V1 cytotox – KB-V1 MDR subline cytotoxicity; AID 1347076; KB-V1 MDR cells viability, CellTiter-Glo, 72 h; Potency, µM (series often up to 46.1 µM), hits mostly cytotoxic; 3.4% of 400,000 active; further: on the % scale 0 is the no-effect control and ±100 the full control effect; nearly all actives have a fitted effect of over 60% in size
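Luminescent ATP read-out (CellTiter-Glo, 10 min) measures survival of drug-selected KB-V1 MDR cells after 72 h, 37 degrees C compound exposure. Medium: phenol-red-free DMEM, 10% FBS. Values from fitted concentration-response curves.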
SW480 rerep – inducers of DNA re-replication in SW480 colon cancer cells; 1.8% of 340,000 active; SW480 DNA re-replication, Hoechst DNA content imaging, 48 h; Potency, µM (highest dose often 46.1 µM), for inactives: at the highest dose re-replication activation, most hits filed as activators; further: % of control where 0% means no effect; nearly all actives have a fitted effect of over 55% in size
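Quantitative HTS format with DMSO vehicle controls; 48 hr drug incubation at 37 C, then 40 min Hoechst staining and scanning imager measurement at 405 nm excitation.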
MCF10A rerep – DNA re-replication induction in MCF 10a cells; MCF 10A DNA re-replication, Hoechst nuclear intensity, 48 h; Potency, µM (series often up to 46.1 µM), without a hit: at the top dose activity, positive = re-replication, actives largely listed as activators; 2.9% of 350,000 active; further: % of control where 0% means no effect; nearly all actives have a fitted effect of over 50% in size
ELG1 DNA repair – ELG1-dependent DNA repair inhibition. HEK293T ELG1-luciferase reporter, luminescence, 16 h; DNA damage induced by 5-fluorouridine. AID 504467. 2.3% of 330,000 active. Potency, µM (series often up to 46.1 µM), inactives show top-dose activity change, negative = inhibition, actives largely listed as inhibitors; further: on the % scale 0 is the no-effect control and ±100 the full control effect; nearly all actives have a fitted effect of over 55% in size
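In this reporter screen, reduction of luminescence relative to DMSO vehicle indicated activity. Compounds and 5-fluorouridine were added together to 2,000 cells per well, incubated for 16 hr at 37 °C, then developed with ONE-Glo.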
Starred values were filed as active, the others as inactive. Most compounds without a hit are left out; they make up all but 8.1% or so of the library. The call rests on the fitted dose curve; in most records, active means well fitted curve in the direction sought with a large enough effect; inconclusive means small, poorly fitted or top-dose-only effect, or another doubt; inactive means no such curve, though single readings can be large; an effect the other way counts as inactive or inconclusive. Potency means the concentration at half of the fitted maximal effect.

Screening COc1cc2sc3ccc(C#CC4(O)CCCCC4)cc3c(=O)c2cc1OC returned KB-3-1 cytotox inactive, KB-V1 cytotox inactive, SW480 rerep inconclusive and MCF10A rerep 9.2µM*.
For CSc1ccccc1NC(=O)CN(C)C(=O)CNc1ccc(C(F)(F)F)cc1[N+](=O)[O-] the results were KB-3-1 cytotox inactive, KB-V1 cytotox inactive, SW480 rerep -6.1%, MCF10A rerep 0.2% and ELG1 DNA repair 2.8%.
For Cc1cc(NC(=O)COC(=O)CCS(=O)(=O)c2ccc(C)c(C)c2)no1 the results were KB-3-1 cytotox inactive, KB-V1 cytotox inactive, SW480 rerep -1.1%, MCF10A rerep -6.6% and ELG1 DNA repair -2.2%.
COc1ccc(/C=N/NC(=O)c2cc3c(OC)ccc(OC)c3[nH]2)cc1O was read as KB-3-1 cytotox 2.91µM*, KB-V1 cytotox 9.2µM*, SW480 rerep inconclusive, MCF10A rerep inconclusive and ELG1 DNA repair inconclusive.
Screening CC(=O)NC(CC(=O)Nc1ccc(S(=O)(=O)NC2=NCCCCC2)cc1)c1ccccc1 (stereo not drawn) returned KB-3-1 cytotox inactive, KB-V1 cytotox inactive, SW480 rerep -3.1%, MCF10A rerep 0.2% and ELG1 DNA repair 18.4%.
`Fc1cccc(F)c1/C=C/c1ccc2ccccc2n1` gave KB-3-1 cytotox inactive, KB-V1 cytotox inconclusive, MCF10A rerep 2.7% and ELG1 DNA repair inconclusive.
`CN(Cc1nc2ccccc2c(=O)[nH]1)C(=O)c1ccc(S(=O)(=O)N(C)C)cc1` gave KB-3-1 cytotox inactive, KB-V1 cytotox inactive, SW480 rerep -2.0%, MCF10A rerep 3.0% and ELG1 DNA repair 0.0%.
`COc1ccccc1CN(C)CC(=O)Nc1ccc(Cl)cc1C(F)(F)F` gave KB-3-1 cytotox inactive, KB-V1 cytotox inactive, SW480 rerep 8.7%, MCF10A rerep inconclusive and ELG1 DNA repair 4.8%.
`CC(C)NS(=O)(=O)c1ccc(OCC(=O)N2CCCC2)cc1` gave KB-3-1 cytotox inactive, KB-V1 cytotox inactive, SW480 rerep -2.2%, MCF10A rerep inconclusive and ELG1 DNA repair 6.5%.
For NS(=O)(=O)c1cccc(NC(=S)NC(=O)C23CC4CC(CC(C4)C2)C3)c1 the results were KB-3-1 cytotox inactive, KB-V1 cytotox 18.4µM*, SW480 rerep 2.7%, MCF10A rerep inconclusive and ELG1 DNA repair 10.7%.
`O=C(NCc1ccccc1)c1onc(CSc2ccc(F)cc2)c1C(=O)NCc1ccccc1` gave KB-3-1 cytotox inactive, KB-V1 cytotox inactive, SW480 rerep 6.0% and MCF10A rerep 17.3%.
`O=C(CCc1nnc2n(Cc3ccc(F)cc3)c(=O)c3ccccc3n12)N1CCN(c2ccccn2)CC1` gave KB-3-1 cytotox inactive, KB-V1 cytotox inactive, SW480 rerep 0.1%, MCF10A rerep 2.2% and ELG1 DNA repair 14.6µM*.
O=S(=O)(NCC(c1ccco1)N1CCN(c2ccccc2F)CC1)c1ccc2c(c1)OCCO2 (stereo not drawn) was read as KB-3-1 cytotox inactive, KB-V1 cytotox inconclusive, SW480 rerep 4.1%, MCF10A rerep inconclusive and ELG1 DNA repair 16.4µM*.
CC(=O)NC(=C(Cl)Cl)S(=O)(=O)c1ccccc1 was read as KB-3-1 cytotox inconclusive, KB-V1 cytotox inconclusive, SW480 rerep 11.6µM*, MCF10A rerep 13µM* and ELG1 DNA repair inconclusive.
For Cc1nc(NCCc2ccc(S(N)(=O)=O)cc2)c2c(C)c(C)sc2n1 the results were KB-3-1 cytotox inconclusive, KB-V1 cytotox inactive, SW480 rerep 3.3%, MCF10A rerep 8.7% and ELG1 DNA repair 13µM*.
For CCn1c(C)c(P(=O)(N2CCOCC2)N2CCOCC2)c2ccccc21 the results were KB-3-1 cytotox inactive, KB-V1 cytotox inactive, SW480 rerep 0.6%, MCF10A rerep -1.4% and ELG1 DNA repair 2.9%.
CCc1cccc2c(C(=O)CN3C(=O)NC(C)(c4cccc5ccccc45)C3=O)c[nH]c12 (stereo not drawn) was read as KB-3-1 cytotox inconclusive, KB-V1 cytotox 23.1µM*, SW480 rerep 19.9%, MCF10A rerep 14.6µM* and ELG1 DNA repair 10.6%.
COC(=O)C1=CN(Cc2cccs2)C=C(C(=O)OC)C1c1ccc(OC)cc1OC was read as KB-3-1 cytotox inactive, KB-V1 cytotox inactive, SW480 rerep 24.3%, MCF10A rerep inconclusive and ELG1 DNA repair 4.1%.
For Cc1cc(C)n(-c2nc3ccccc3c(=O)n2OCC#N)n1 the results were KB-3-1 cytotox inconclusive, KB-V1 cytotox inconclusive, SW480 rerep 16.4µM*, MCF10A rerep inconclusive and ELG1 DNA repair inconclusive.

Screening data from PubChem BioAssay.
